Test results as given in PubChem BioAssay (NCI).
The panel holds about 83,000 compounds, 20% with a hit somewhere; the sample as a whole holds those more often.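 Plates (96-well) were seeded with cells, treated with compound at one concentration, and incubated for 48 hours before percent growth was determined.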 Unmarked numbers belong to inactive results. Active and inactive are the calls of the source. Rule for the calls: active = growth percent below 10; inactive = the rest.

Tests used:
Experiment in all cases: NCI-60 one-dose screen, 48 h (100 = growth as untreated, 0 = no growth, -100 = all killed)
Details in all cases: 10 µM unless noted
[1] = system: NCI-H23 lung
[2] = system: NCI-H226 lung
[3] = system: NCI-H322M lung
[4] = system: HOP-62 NSCLC
[5] = system: NCI-H460 lung
[6] = system: HOP-92 NSCLC
[7] = system: NCI-H522 lung
[8] = system: A549/ATCC NSCLC
[9] = system: 786-0 renal
[10] = system: COLO 205 colon
[11] = system: DU-145 prostate
[12] = system: K-562 leukemia
[13] = system: MALME-3M melanoma
[14] = system: MDA-MB-231 breast
[15] = system: RXF 393 renal
[16] = system: SF-268 CNS
[17] = system: SF-295 CNS
[18] = system: SF-539 CNS
[19] = system: UACC-257 melanoma
[20] = system: M14 melanoma

Row | Structure (SMILES) | growth [1] | growth [2] | growth [3] | growth [4] | growth [5] | growth [6] | growth [7] | growth [8] | growth [9] | growth [10] | growth [11] | growth [12] | growth [13] | growth [14] | growth [15] | growth [16] | growth [17] | growth [18] | growth [19] | growth [20]
1 | CC12CCC3C(C=CC4=C(N)C(=O)CCC43C)C1CCC2=O (stereo not given) | 74.1% | 96.3% | 88.4% | 112% | 83.8% | 61.9% | 76.6% | 103% | 89.3% | 121% | 62.4% | -26.9% (active) | 70.8% | 101% | 95.2% | 89% | 105% | 82.8% | 86.7% | 79.5%
2 | CCCCCCCCCCCCCCCCCCOc1ccccc1COP(=O)(O)OOCC[N+](C)(C)C | 1.55% (active) | 42% | 87.6% | 3.04% (active) | 37.1% | -27.7% (active) | 21% | 35.1% | 9.57% (active) | -30.3% (active) | 9.26% (active) | 1.4% (active) | -12.3% (active) | -40.7% (active) | -64.7% (active) | 10.6% | 27.2% | 7.74% (active) | 11.5% | -29.1% (active)
3 | COc1cc2ncnc(Nc3ccc(F)c(Cl)c3)c2cc1OCC(=O)N1CCN(C)CC1 | 98.1% | 102% | 26.6% | 96.9% | 104% | 75.1% | 39.2% | 76.9% | 70.9% | 104% | 62.6% | 82.8% | 96.5% | 94.7% | 88.8% | 73.6% | 92.8% | 98.2% | 104% | 97.5%
4 | C=CC[n+]1ccc(-c2cc[n+](CC=C)cc2)cc1 | 78.8% | 99% | 95.7% | 83.7% | 91.9% | 111% | 19.7% | 71.9% | 109% | 9.91% (active) | 107% | 99.4% | 34.1% | 120% | 99.8% | 102% | 101% | 101% | 96.9% | 109%
5 | C/C(=C\c1ccn(-c2ccc(N)cc2)n1)[C@@H]1C[C@@H]2O[C@]2(C)CCC[C@H](C)[C@H](O)[C@@H](C)C(=O)C(C)(C)[C@@H](O)CC(=O)O1 | 26.1% | 31.7% | 18.6% | 44.7% | 13.3% | 48.7% | 18.6% | 29.8% | 20.2% | 1.88% (active) | -8.99% (active) | 11.4% | 36.7% | 33.5% | -0.234% (active) | 37.4% | 18.6% | -2.33% (active) | 59.5% | -17% (active)
6 | CC[C@H](C)[C@H](NC(=O)[C@H]1CCCCN1C)C(=O)N(C)[C@H](C[C@@H](OC(C)=O)c1nc(C(=O)NC23CC(C(=O)OC)(C2)C3)cs1)C(C)C | 18.4% | 18.3% | 55.7% | 11.8% | 8.77% (active) | -1.71% (active) | -22.3% (active) | 9.09% (active) | 9.6% (active) | -46.8% (active) | -5.33% (active) | 5.87% (active) | 67.3% | 15% | 35.9% | 23.2% | 2.38% (active) | -22% (active) | 46.6% | 4.22% (active)
7 | O=C1N[C@@H]2[C@@H](O)[C@@H](O)[C@H](O)C[C@H]2c2cc3c(c(O)c21)OCO3 | -14.9% (active) | -38.3% (active) | -14.7% (active) | -18.9% (active) | -15.1% (active) | -19% (active) | -32.6% (active) | -8.4% (active) | -10.8% (active) | -38.2% (active) | -19.1% (active) | 1.86% (active) | -48.7% (active) | -27.9% (active) | -37.3% (active) | -4.43% (active) | -11.5% (active) | -29.7% (active) | -21.8% (active) | -81.7% (active)
8 | CC12CCC=CC1CCC1C2CCC2(C)C(c3ccc(=O)oc3)CCC12O (stereo not given) | -64% (active) | -92.3% (active) | -22.5% (active) | -71.9% (active) | -69.3% (active) | -10.7% (active) | -27.9% (active) | -52.1% (active) | -51.1% (active) | -50.9% (active) | -97.4% (active) | 0.925% (active) | -48.4% (active) | -5.15% (active) | -47.2% (active) | -62.8% (active) | -60% (active) | -90.3% (active) | -70.3% (active) | -30.3% (active)
